Values joined by “and” are separate entries in the source; they are usually repeats but may differ in a detail not shown here. Equal entries are not always repeated. Records with an inconclusive call do not appear. Active and inactive are the calls of the source. Unless noted, calls follow the shape of the dose curve; as a rule, active = well fitted curve in the direction sought with a large enough effect in the repeat runs; inconclusive = weak or mixed curves; inactive = no such curve, though single readings can be large; an effect the other way counts as inactive or inconclusive.
Legend:
[1] = qHTS assay for small molecules that induce genotoxicity in human embryonic kidney cells expressing luciferase-tagged ATAD5 (AID 651632); also: nearly all actives have a fitted effect of over 15% in size
Summary of the method: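 Test compounds were delivered by pin tool onto HEK293T reporter cells (2,000/well) expressing ATAD5 fused to luciferase. After 16 hr at 37C, 5% CO2, Amplite was added for 30 min at room temperature and luminescence was measured.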

[2] = qHTS assay to test for compound auto fluorescence at 590 nm (red) in HepG2 cells (AID 720674)
Summary of the method: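 We screened compounds on adherent HepG2 cells, incubating them for an hour at 37 C in 5% CO2 before reading emission at 590 nm under 540 nm excitation; values reflect equivalence to Rose Bengal sodium fluorescence.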

[3] = qHTS assay to test for compound auto fluorescence at 460 nm (blue) in HEK293 cells (AID 720678)
Summary of the method: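 HEK293 cells (2,000/well, medium with 10% dialyzed FBS) attached 4-5 hr, then exposed to compound overnight at 37C, 5% CO2. Blue fluorescence read at 405/460 nm, with triamterene as reference fluorophore.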

[4] = qHTS assay to test for compound auto fluorescence at 535 nm (green) in HEK293 cells (AID 720680)
[5] = qHTS assay to test for compound auto fluorescence at 460 nm (blue) in HEK293 cell free culture (AID 720681)
Summary of the method: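 Blue fluorescence (Ex 405/Em 460 nm, triamterene-equivalent) was read immediately after pin transfer of compound or DMSO into medium (DMEM, 10% FBS) without cells.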

[6] = qHTS assay to test for compound auto fluorescence at 590 nm (red) in HEK293 cell free culture (AID 720683)
Summary of the method: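 Red-channel autofluorescence of compounds in culture medium (DMEM, 10% FBS), no cells, measured at 540/590 nm. Rose Bengal sodium is the reference fluorophore for equivalence.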

[7] = qHTS assay to test for compound auto fluorescence at 590 nm (red) in HepG2 cell free culture (AID 720684)
Summary of the method: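 Cell-free; medium MEM + 10% FBS; compound or DMSO added by pintool; read Ex 540/Em 590 nm; Rose Bengal sodium as red reference fluorophore.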

[8] = qHTS assay to test for compound auto fluorescence at 460 nm (blue) in HepG2 cell free culture (AID 720685)
Summary of the method: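 Cell-free plates of MEM plus 10% FBS received 23 nL compound or DMSO vehicle; blue-channel (405/460 nm) intensity scored against triamterene as reference fluorophore.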

[9] = qHTS assay to test for compound auto fluorescence at 535 nm (green) in HepG2 cell free culture (AID 720686)
[10] = qHTS assay to test for compound auto fluorescence at 460 nm (blue) in HepG2 cells (AID 720687)
Summary of the method: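 Blue-channel autofluorescence (Ex/Em 405/460 nm, triamterene-equivalent) was measured after 1 hr compound exposure at 37 C, 5% CO2. Cells were HepG2, plated overnight at 37 C in MEM plus 10% FBS.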

[11] = qHTS assay to identify small molecule antagonists of the estrogen related receptor signaling pathway with the pleiotropic PPARgamma coactivator (PGC) from Tox21 10K library (AID 1224841; call rule not given here; also: actives are mostly falling curves and most rising ones were filed inactive; nearly all actives have a fitted effect of over 50% in size; also: potency is read from the fitted curve at half-maximal effect; as to activity, negative = inhibition: series mostly up to about 92 µM)
Summary of the method: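 In the PGC/ERR line, DMSO solutions of test chemicals are pin-delivered to 2,000 cells/well six hours after dispensing. Following eighteen hours' incubation, One-Glo reagent is added and luminescence recorded.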

[12] = qHTS assay to identify small molecule antagonists of the estrogen related receptor (ERR) signaling pathway from Tox21 library (AID 1224848); also: nearly all actives have a fitted effect of over 50% in size; also: potency is read from the fitted curve at half-maximal effect
Summary of the method: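 Luciferase luminescence (ONE-Glo, 30 min room temperature) was the read-out. Cells of the NTP-supplied ERR line, 2,000 per well, were given 6 h at 37 C before compound addition in DMSO and 18 h exposure at 37 C.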

[13] = molecular target: Estrogen receptor (Homo sapiens) (UniProt P03372); assay: qHTS assay to identify small molecule antagonists of the estrogen receptor alpha (ER-alpha) signaling pathway using the BG1 cell line in the presence of 0.1 nM 17-beta-estradiol (AID 1259244); also: nearly all actives have a fitted effect of over 50% in size; also: potency is read from the fitted curve at half-maximal effect
Chain of Estrogen receptor (Homo sapiens) (P03372 whole entry, looked up): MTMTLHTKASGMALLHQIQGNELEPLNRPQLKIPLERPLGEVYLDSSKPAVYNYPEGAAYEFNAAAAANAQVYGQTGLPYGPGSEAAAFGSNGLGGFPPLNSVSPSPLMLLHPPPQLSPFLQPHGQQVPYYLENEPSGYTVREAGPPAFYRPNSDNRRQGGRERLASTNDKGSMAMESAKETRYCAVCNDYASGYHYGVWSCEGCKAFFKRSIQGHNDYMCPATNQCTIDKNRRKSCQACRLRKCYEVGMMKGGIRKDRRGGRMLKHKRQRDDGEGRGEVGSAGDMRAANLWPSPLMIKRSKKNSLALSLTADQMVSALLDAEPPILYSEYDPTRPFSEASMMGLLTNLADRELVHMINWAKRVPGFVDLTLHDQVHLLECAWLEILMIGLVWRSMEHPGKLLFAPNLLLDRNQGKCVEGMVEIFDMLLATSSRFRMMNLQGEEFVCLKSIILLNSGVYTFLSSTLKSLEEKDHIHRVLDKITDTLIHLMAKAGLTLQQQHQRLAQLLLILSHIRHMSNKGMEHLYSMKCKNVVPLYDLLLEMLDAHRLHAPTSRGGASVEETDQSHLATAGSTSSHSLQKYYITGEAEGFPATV
Summary of the method: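 Seeding of stripped-serum-adapted VM7Luc4E2 cells, 24 h attachment, compound transfer, then 0.1 nM final 17beta-estradiol; after 22 h incubation, ONE-Glo reagent and luminescence reading.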

[14] = molecular target: Androgen receptor (Homo sapiens) (UniProt P10275); assay: qHTS assay to identify small molecule agonists of the androgen receptor (AR) signaling pathway in the presence of an antagonist (AID 1259381; calls by dose curve; also: nearly all actives have a fitted effect of over 15% in size; also: potency is read from the fitted curve at half-maximal effect)
Chain of Androgen receptor (Homo sapiens) (P10275 whole entry, looked up): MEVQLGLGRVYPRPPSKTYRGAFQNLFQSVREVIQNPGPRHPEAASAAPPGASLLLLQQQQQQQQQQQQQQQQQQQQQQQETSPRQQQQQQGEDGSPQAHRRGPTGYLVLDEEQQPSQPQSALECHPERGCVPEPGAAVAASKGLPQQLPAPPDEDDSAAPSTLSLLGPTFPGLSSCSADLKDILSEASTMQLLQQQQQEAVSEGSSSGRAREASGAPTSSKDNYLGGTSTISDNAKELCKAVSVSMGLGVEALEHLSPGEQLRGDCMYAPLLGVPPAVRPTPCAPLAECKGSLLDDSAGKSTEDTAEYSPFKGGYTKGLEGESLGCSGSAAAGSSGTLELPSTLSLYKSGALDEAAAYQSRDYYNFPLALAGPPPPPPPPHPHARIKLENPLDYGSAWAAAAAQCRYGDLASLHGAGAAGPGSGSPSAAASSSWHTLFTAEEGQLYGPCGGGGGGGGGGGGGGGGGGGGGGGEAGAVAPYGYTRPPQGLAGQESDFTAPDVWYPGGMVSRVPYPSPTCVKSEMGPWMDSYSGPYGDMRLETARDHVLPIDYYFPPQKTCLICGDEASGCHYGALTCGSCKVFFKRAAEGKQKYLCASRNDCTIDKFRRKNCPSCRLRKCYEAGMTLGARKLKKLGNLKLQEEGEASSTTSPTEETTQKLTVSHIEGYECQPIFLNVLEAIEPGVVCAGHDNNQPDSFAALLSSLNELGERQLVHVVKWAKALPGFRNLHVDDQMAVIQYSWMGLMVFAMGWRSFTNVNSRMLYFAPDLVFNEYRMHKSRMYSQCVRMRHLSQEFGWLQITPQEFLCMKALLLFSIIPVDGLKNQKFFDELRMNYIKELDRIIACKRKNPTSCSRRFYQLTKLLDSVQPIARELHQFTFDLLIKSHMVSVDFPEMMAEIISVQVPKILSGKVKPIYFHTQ
Summary of the method: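 AR antagonist background: nilutamide 3.0uM final. Cell line: MDA-kb2, MMTV-driven luciferase, responsive to both AR and GR. Exposure 16hr, 37C, no CO2; ONE-Glo luminescence.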

[15] = molecular target: Thyrotropin-releasing hormone receptor (Homo sapiens) (UniProt P34981); assay: qHTS assay to identify small molecule antagonists of the thyrotropin-releasing hormone receptor (TRHR) signaling pathway (AID 1346877; active = well fitted inhibition curve with a large enough effect in the repeat runs, not every such curve was filed as active; also: series mostly up to about 51 µM)
Chain of Thyrotropin-releasing hormone receptor (Homo sapiens) (P34981 whole entry, looked up): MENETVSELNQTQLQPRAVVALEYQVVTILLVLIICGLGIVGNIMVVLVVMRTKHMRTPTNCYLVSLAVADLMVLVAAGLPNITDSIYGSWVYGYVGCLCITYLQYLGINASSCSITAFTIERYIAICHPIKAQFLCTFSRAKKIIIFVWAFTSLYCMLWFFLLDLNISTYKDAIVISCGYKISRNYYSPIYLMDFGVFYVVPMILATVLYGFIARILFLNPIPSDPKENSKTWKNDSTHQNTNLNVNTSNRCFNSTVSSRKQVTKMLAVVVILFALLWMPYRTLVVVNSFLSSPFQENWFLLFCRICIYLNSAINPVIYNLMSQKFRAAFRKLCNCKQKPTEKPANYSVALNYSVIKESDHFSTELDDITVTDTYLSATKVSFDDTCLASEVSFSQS
Summary of the method: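 Human TRHR in HEK293 cells; inhibition of the intracellular calcium rise triggered by 1 nM TRH was followed by fluorescence over 3 min. Compounds were run at 15 concentrations, three replicates each.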

[16] = molecular target: Thyrotropin receptor (Homo sapiens) (UniProt P16473); assay: qHTS assay to identify small molecule agonists of the thyroid stimulating hormone receptor (TSHR) signaling pathway (AID 1224843; calls by dose curve; also: nearly all actives have a fitted effect of over 45% in size; also: potency is read from the fitted curve at half-maximal effect)
Chain of Thyrotropin receptor (Homo sapiens) (P16473 whole entry, looked up): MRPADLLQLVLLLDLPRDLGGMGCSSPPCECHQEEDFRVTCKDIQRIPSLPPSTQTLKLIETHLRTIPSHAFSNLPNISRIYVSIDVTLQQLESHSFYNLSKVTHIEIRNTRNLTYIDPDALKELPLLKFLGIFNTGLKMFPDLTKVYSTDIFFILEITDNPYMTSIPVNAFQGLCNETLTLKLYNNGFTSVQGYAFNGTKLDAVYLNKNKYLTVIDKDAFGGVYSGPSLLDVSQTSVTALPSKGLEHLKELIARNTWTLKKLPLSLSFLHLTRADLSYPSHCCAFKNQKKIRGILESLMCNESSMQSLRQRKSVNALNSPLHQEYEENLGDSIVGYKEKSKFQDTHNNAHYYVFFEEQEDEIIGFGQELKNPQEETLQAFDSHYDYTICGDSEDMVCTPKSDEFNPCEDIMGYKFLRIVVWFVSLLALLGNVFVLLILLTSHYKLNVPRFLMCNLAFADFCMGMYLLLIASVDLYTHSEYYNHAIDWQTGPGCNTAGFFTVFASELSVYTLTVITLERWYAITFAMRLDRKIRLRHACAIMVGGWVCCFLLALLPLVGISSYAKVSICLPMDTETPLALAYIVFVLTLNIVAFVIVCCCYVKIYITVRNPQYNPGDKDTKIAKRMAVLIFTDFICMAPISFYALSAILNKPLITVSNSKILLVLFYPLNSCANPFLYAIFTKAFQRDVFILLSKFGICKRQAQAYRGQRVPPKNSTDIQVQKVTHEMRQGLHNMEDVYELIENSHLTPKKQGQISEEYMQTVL
Summary of the method: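 Agonist activity read as cAMP rise via d2/cryptate HTRF competition, 1 h room-temperature detection, in HEK293 cells expressing TSHR. Fifteen-point titrations, each run in triplicate, with a 30 min room-temperature incubation beforehand.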

[17] = qHTS RealTime-Glo MT Cell Viability Assay in HEK293 cells - 8 hour (AID 1224887); also: nearly all actives have a fitted effect of over 50% in size; also: potency is read from the fitted curve at half-maximal effect; as to activity change, negative = cytotoxicity: top concentration of the series differs between compounds
Summary of the method: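 Measured as luminescence from the same continuously cultured HEK293 wells at successive time points (0, 8, 16, 24, 32, 40 h) after compound addition. Reagent present from seeding; dosing at 5 h; incubation 37 C.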

[18] = molecular target: Progesterone receptor (Homo sapiens) (UniProt P06401); assay: qHTS assay to identify small molecule agonists of the progesterone receptor (PR) signaling pathway (AID 1346784; calls by dose curve; also: nearly all actives have a fitted effect of over 30% in size)
Chain of Progesterone receptor (Homo sapiens) (P06401 whole entry, looked up): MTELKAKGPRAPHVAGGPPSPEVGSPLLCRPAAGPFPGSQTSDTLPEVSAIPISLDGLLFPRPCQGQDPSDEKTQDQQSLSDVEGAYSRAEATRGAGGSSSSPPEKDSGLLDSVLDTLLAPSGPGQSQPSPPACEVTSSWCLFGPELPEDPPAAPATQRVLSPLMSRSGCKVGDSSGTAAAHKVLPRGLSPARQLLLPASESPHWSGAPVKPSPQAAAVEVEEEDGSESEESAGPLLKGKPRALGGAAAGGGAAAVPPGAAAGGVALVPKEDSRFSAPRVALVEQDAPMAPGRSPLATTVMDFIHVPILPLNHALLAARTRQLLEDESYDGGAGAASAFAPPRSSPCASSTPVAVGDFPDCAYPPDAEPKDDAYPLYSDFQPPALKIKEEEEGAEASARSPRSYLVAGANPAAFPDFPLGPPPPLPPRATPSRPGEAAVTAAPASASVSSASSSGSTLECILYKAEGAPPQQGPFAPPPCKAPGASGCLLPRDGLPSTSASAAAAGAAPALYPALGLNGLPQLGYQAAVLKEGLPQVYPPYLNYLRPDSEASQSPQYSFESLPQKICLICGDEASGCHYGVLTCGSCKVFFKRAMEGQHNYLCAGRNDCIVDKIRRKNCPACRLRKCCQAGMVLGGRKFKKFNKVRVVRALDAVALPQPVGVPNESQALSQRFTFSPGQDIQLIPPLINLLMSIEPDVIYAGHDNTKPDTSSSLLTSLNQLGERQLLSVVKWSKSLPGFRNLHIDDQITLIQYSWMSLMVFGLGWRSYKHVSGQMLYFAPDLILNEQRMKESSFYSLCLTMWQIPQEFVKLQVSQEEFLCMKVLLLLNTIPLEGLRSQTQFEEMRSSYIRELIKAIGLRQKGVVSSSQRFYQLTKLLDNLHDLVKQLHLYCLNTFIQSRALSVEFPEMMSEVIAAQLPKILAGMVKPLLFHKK
Summary of the method: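 Fluorescence from LiveBLAzer B/G FRET substrate cleavage (2 hr, RT) reported PR activation in PR-UAS-bla HEK 293T cells treated 16 hr at 37C/5% CO2 with compounds; medium contained 2% charcoal-stripped FBS.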

[19] = qHTS assay to identify small molecule agonists of the progesterone receptor (PR) signaling pathway - cell viability counter screen (AID 1346799; calls by dose curve; also: nearly all actives have a fitted effect of over 45% in size; also: potency is read from the fitted curve at half-maximal effect)
Summary of the method: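 In parallel with the beta-lactamase readout, cytotoxicity toward PR-UAS-bla HEK293T cells was measured by CellTiter-Glo luminescence following 16 hr compound incubation in 2% charcoal-stripped FBS medium.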

[20] = molecular target: Estrogen receptor beta (Homo sapiens) (UniProt Q92731); assay: qHTS assay to identify small molecule agonists of the estrogen receptor beta (ER-beta) signaling pathway (AID 1259377; active = well fitted activation curve with a large enough effect in the signal ratio in the repeat runs, not every such curve was filed as active; the % refers to the signal ratio)
Chain of Estrogen receptor beta (Homo sapiens) (Q92731 whole entry, looked up): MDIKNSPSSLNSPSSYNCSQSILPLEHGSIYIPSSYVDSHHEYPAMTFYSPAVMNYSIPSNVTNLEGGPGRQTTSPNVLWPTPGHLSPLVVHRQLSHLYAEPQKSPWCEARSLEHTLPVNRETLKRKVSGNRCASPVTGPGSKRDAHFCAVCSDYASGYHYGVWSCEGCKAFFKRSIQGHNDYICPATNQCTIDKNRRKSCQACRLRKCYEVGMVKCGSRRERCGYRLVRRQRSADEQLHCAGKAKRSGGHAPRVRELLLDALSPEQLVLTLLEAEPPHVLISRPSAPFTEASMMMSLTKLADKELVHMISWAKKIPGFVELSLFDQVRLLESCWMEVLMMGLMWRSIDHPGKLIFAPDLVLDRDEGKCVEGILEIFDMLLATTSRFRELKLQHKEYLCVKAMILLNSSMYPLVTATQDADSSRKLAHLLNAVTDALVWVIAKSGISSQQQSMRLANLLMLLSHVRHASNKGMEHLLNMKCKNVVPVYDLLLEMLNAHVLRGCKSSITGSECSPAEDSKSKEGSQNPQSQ
Summary of the method: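 qHTS in ER-beta-UAS-bla HEK293T cells: 6 hr settling, then 16 hr compound at 37C, then LiveBLAzer substrate 2 h at RT before fluorescence reading.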
% is scaled to controls: 0 for no effect and ±100 for the full control effect.

CO/C=C(/C(=O)OC)c1ccccc1Oc1cc(Oc2ccccc2C#N)ncn1
inactive: Potency [1] | outcome [2] | Potency [3] | Potency [4] | Potency [5] | outcome [6] | outcome [7] | Potency [8] | Potency [9] | Potency [10] | Potency [14] | outcome [15]
active: Potency [11] 16.4 µM | Potency [12] 2.06 µM | Potency [13] 5.18 µM

COc1ccc(C(c2ccc(OC)cc2)C(Cl)(Cl)Cl)cc1
inactive: Potency [1] | outcome [2] | Potency [4] | Potency [5] | outcome [6] | outcome [7] | Potency [8] | Potency [9] | Potency [10] | outcome [15]
active: Potency [11] 8.58 µM | Potency [12] 30.5 µM

Oc1c(I)cc(I)cc1I
active: Potency [11] 61.1 µM
inactive: Potency [16] | Potency [17] | Potency [14] | outcome [18] | Potency [19]

O=C(c1ccccc1)C(Cl)Cl
active: Potency [11] 68.6 µM
inactive: Potency [13] | outcome [20] | Potency [14] | Potency [19] | outcome [15]

Cc1ccc2nc3sc(=O)sc3nc2c1
inactive: activation [16] -7.09% [at 19 µM] | activity change, negative = cytotoxicity [17] 4.11% [at 15.8 µM] | activity change, negative = inhibition [13] -0.302% [at 19 µM] | activation [18] 0.875% [at 19 µM] | activity change, negative = cytotoxicity [19] -2.84% [at 19 µM] | activity, negative = inhibition [15] 3.17% [at 10.5 µM]

CC(c1ccccc1)(c1ccc(O)cc1)c1ccc(O)cc1
inactive: Potency [13] | outcome [20] | outcome [15]
active: Potency [11] 34.4 µM | Potency [16] 15.4 µM | Potency [12] 61.1 µM

c1ccc2c(c1)Sc1ccccc1N2CC1CN2CCC1CC2 (configuration not stated)
inactive: Potency [1] | outcome [2] | Potency [3] | Potency [4] | Potency [5] | outcome [6] | outcome [7] | Potency [8] | Potency [9] | Potency [10] | Potency [11]
active: Potency [19] 13.3 µM

COc1cc(OC)c(OC)cc1C=O
active: Potency [11] 21.9 µM | Potency [12] 18.7 µM | Potency [13] 59.3 µM
inactive: Potency [1] | Potency [3] | Potency [5] | outcome [6] | outcome [7] | Potency [8] | Potency [9] | Potency [10] | Potency [16] | Potency [17] | Potency [14] | outcome [15]

OC(Cc1ccccc1Cl)(Cn1[nH]cnc1=S)C1(Cl)CC1 (configuration not stated)
inactive: Potency [16] | Potency [14] | outcome [15]

CNC(=O)Oc1cc(C)c(SC)c(C)c1
active: Potency [14] 12.2 µM
inactive: Potency [16] | outcome [18] | Potency [19] | outcome [15]

O=C(Nc1ccccc1-c1ccc(Cl)cc1)c1cccnc1Cl
inactive: Potency [1] | outcome [2] | Potency [3] | Potency [4] | Potency [5] | outcome [6] | outcome [7] | Potency [8] | Potency [9] | Potency [10] | outcome [20] | outcome [18] | outcome [15]
active: Potency [11] 64.8 µM | Potency [12] 32.5 µM

Nc1ccc([N+](=O)[O-])cc1
active: Potency [12] 7.7 µM | Potency [17] 21.9 µM | Potency [14] 61.1 µM | Potency [19] 7.7 µM
inactive: outcome [2] | Potency [3] | Potency [4] | Potency [5] | outcome [6] | outcome [7] | Potency [8] | Potency [9] | Potency [10] | Potency [11]

CN1CSC(=S)N(C)C1
active: Potency [12] 4.83 µM and 13.6 µM | Potency [13] 13.6 µM and 17.2 µM | Potency [19] 24.3 µM
inactive: Potency [1] | outcome [2] | Potency [3] | Potency [4] | Potency [5] | outcome [6] | outcome [7] | Potency [8] | Potency [9] | Potency [10] | Potency [16] | Potency [17] | outcome [18] | outcome [15]

OCC(c1ccc(Cl)cc1)c1ccc(Cl)cc1
active: Potency [17] 34.7 µM
inactive: Potency [1] | outcome [2] | Potency [3] | Potency [5] | outcome [7] | Potency [8] | Potency [9] | Potency [10] | outcome [20] | Potency [19] | outcome [15]

O=[N+]([O-])c1c(Cl)c(Cl)cc(Cl)c1Cl
inactive: Potency [1] | outcome [2] | Potency [3] | Potency [4] | Potency [5] | outcome [6] | outcome [7] | Potency [8] | Potency [9] | Potency [10] | Potency [12] | Potency [13] | outcome [18]
